Results filed as inconclusive are left out. Active and inactive are the calls of the source. Unless noted, calls come from the whole dose curve; as a rule, active = well fitted curve in the direction sought with a large enough effect in the repeat runs; inconclusive = weak or mixed curves; inactive = no such curve, though single readings can be large; an effect the other way counts as inactive or inconclusive.
Key:
[1] = qHTS assay for small molecules that induce genotoxicity in human embryonic kidney cells expressing luciferase-tagged ATAD5 (AID 651632); note: nearly all actives have a fitted effect of over 15% in size
Outline: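 A rise in luciferase signal from ATAD5-tagged HEK293T cells marks genetic stress. Cells were exposed to compounds for 16 hr at 37C, 5% CO2, then luciferase was quantified after a 30 min room-temperature incubation with Amplite.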

[2] = qHTS assay for small molecule agonists of the p53 signaling pathway - cell viability (AID 651633; calls by dose curve; note: nearly all actives have a fitted effect of over 30% in size; note: potency is the fitted concentration of half-maximal effect;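 for activity change, negative = cytotoxicity: p53RE-bla HCT reporter cells with a stable beta-lactamase p53 reporter; series mostly up to about 83 µM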)
Outline: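 p53RE-bla cells, seeded at 4,000 per well and rested 5 h at 37 C/5% CO2, received compounds in DMSO for 16 h at 37 C. CellTiter-Glo was then added, and luminescence was read after 30 min at room temperature to gauge cytotoxicity.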

[3] = qHTS assay for small molecules that induce genotoxicity in human embryonic kidney cells expressing luciferase-tagged ATAD5 - cell viability (AID 651634; calls by dose curve; note: nearly all actives have a fitted effect of over 25% in size; note: potency is the fitted concentration of half-maximal effect)
Outline: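 Cytotoxicity counter-readout: after 15.5 hr compound treatment at 37C, live-cell protease activity in ATAD5-luciferase HEK293T cells measured by CellTiter-Fluor fluorescence, 30 min development at 37C.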

[4] = qHTS assay for small molecule disruptors of the mitochondrial membrane potential - cell viability (AID 720634; calls by dose curve;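 note: human HepG2 liver cancer cells; series mostly up to about 83 µM; nearly all actives have a fitted effect of over 20% in size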)
Outline: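 Cytotoxicity was quantified from ATP content by CellTiter-Glo luminescence in the same wells as the MMP dye read-out. HepG2 (2,000 cells/well) were plated overnight and exposed to compounds for 1 hr at 37 C.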

[5] = qHTS assay for small molecule disruptors of the mitochondrial membrane potential (AID 720635); note: potency is the fitted concentration of half-maximal effect
Outline: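 HepG2 cells (2,000/well) attached overnight at 37C, then took compound for 1 hr at 37C, 5% CO2. Mito-MPS dye was added for 30 min; fluorescence was read at 490/535 nm (monomers) and 540/590 nm (aggregates).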

[6] = qHTS assay to test for compound auto fluorescence at 535 nm (green) in HepG2 cells (AID 720675)
[7] = qHTS assay to test for compound auto fluorescence at 460 nm (blue) in HEK293 cells (AID 720678)
Outline: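 HEK293 cells (2,000/well, medium with 10% dialyzed FBS) attached 4-5 hr, then exposed to compound overnight at 37C, 5% CO2. Blue fluorescence read at 405/460 nm, with triamterene as reference fluorophore.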

[8] = qHTS assay to test for compound auto fluorescence at 590 nm (red) in HEK293 cells (AID 720679)
Outline: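 HEK293 cells (2,000/well, 10% dialyzed FBS) attached 4-5 hr, then dosed with compound or DMSO and incubated overnight at 37C, 5% CO2. Red fluorescence read at 540/590 nm, Rose Bengal sodium as reference fluorophore.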

[9] = qHTS assay to test for compound auto fluorescence at 460 nm (blue) in HEK293 cell free culture (AID 720681)
Outline: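 Test compounds were pinned into cell-free culture medium (DMEM with 10% FBS) and fluorescence was read directly at Ex/Em 405/460 nm. Signals were expressed as fluorescence equivalents of triamterene, with DMSO vehicle as control.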

[10] = qHTS assay to test for compound auto fluorescence at 535 nm (green) in HEK293 cell free culture (AID 720682)
Outline: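 Each library compound, or DMSO control, is added by pintool to medium alone, comprising DMEM and 10% FBS. Emission at 535 nm following 485 nm excitation is quantified against fluorescein.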

[11] = qHTS assay to test for compound auto fluorescence at 590 nm (red) in HEK293 cell free culture (AID 720683)
Outline: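 Tox21 10K library compounds were pinned into cell-free DMEM with 10% FBS and fluorescence was read at excitation 540 nm. Activity is expressed as Rose Bengal sodium equivalency.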

[12] = qHTS assay to test for compound auto fluorescence at 590 nm (red) in HepG2 cell free culture (AID 720684)
Outline: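 Readout: intrinsic compound fluorescence at 590 nm emission after 540 nm excitation, scaled to Rose Bengal sodium. Matrix was cell-free MEM with 10% FBS; DMSO vehicle wells served as control.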

[13] = qHTS assay to test for compound auto fluorescence at 460 nm (blue) in HepG2 cell free culture (AID 720685)
Outline: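 Cell-free plates of MEM plus 10% FBS received 23 nL compound or DMSO vehicle; blue-channel (405/460 nm) intensity scored against triamterene as reference fluorophore.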

[14] = qHTS assay to test for compound auto fluorescence at 535 nm (green) in HepG2 cell free culture (AID 720686)
[15] = qHTS assay to test for compound auto fluorescence at 460 nm (blue) in HepG2 cells (AID 720687)
Outline: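 Cells (2,000/well in MEM with 10% FBS) attached overnight at 37 C, then were exposed to compound or DMSO for 1 hr at 37 C, 5% CO2. Fluorescence read at Ex/Em 405/460 nm, expressed as triamterene-equivalent signal.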

[16] = biological target: Glucocorticoid receptor (Homo sapiens) (UniProt P04150); test: qHTS assay to identify small molecule agonists of the glucocorticoid receptor (GR) signaling pathway (AID 720691; active = well fitted activation curve with a large enough effect in the signal ratio in the repeat runs, not every such curve was filed as active; the % refers to the signal ratio)
Outline: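 Agonist-mode qHTS in HeLa cells stably expressing a glucocorticoid-response-element beta-lactamase reporter. Fluorescence intensity read with FRET substrate (2 h, room temperature) after 18 h compound treatment at 37 C.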

[17] = qHTS assay to test for compound auto fluorescence at 590 nm (red) in HepG2 cells (AID 720674)
Outline: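 Rose Bengal sodium served as the red fluorophore standard. HepG2 monolayers (overnight attachment, MEM with 10% FBS) were exposed to test compounds for 1 hr at 37 C and read at Ex 540/Em 590 nm.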

[18] = biological target: Glucocorticoid receptor (Homo sapiens) (UniProt P04150); test: qHTS assay to identify small molecule antagonists of the glucocorticoid receptor (GR) signaling pathway (AID 720692; active = well fitted inhibition curve with a large enough effect in the signal ratio in the repeat runs, not every such curve was filed as active; the % refers to the signal ratio)
Outline: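 Inhibition of dexamethasone-driven (5 nM final) beta-lactamase expression was measured in GRE-reporter HeLa cells over 18 h at 37C. Fluorescence was read after 2 h with the B/G FRET substrate at room temperature.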

[19] = qHTS assay to test for compound auto fluorescence at 535 nm (green) in HEK293 cells (AID 720680)
% is set by controls: 0 for no effect and ±100 for the full control effect.

Chain of Glucocorticoid receptor (Homo sapiens) (P04150 whole entry, looked up): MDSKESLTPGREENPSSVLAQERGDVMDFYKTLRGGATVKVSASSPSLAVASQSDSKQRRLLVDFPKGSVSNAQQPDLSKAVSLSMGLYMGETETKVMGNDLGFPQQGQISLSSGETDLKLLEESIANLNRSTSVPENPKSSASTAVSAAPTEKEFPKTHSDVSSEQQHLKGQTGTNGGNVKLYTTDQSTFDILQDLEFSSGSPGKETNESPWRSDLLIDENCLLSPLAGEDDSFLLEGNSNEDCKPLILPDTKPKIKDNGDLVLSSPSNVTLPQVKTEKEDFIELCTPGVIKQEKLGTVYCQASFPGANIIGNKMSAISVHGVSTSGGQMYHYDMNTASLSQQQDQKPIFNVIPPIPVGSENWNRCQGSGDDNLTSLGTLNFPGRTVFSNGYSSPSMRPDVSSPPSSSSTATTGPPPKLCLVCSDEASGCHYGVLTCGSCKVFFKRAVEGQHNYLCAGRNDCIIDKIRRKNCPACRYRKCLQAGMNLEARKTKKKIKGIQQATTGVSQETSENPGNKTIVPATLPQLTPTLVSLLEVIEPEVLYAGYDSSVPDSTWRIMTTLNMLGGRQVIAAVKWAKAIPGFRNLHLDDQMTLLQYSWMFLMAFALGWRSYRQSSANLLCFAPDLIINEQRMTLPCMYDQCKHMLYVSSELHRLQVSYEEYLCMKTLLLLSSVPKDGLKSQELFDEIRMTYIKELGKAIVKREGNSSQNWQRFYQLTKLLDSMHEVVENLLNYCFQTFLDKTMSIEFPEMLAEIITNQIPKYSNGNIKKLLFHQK

Cc1ccc(S(=O)(=O)NC(=O)NC2CCCCC2)cc1
inactive: Potency [1] | Potency [2] | Potency [3] | outcome [4] | Potency [5] | outcome [6] | Potency [7] | outcome [8] | Potency [9] | outcome [10] | outcome [11] | outcome [12] | Potency [13] | outcome [14] | Potency [15] | Potency [16]

O=C(/C=C/c1ccc([N+](=O)[O-])cc1)c1ccccc1
inactive: Potency [3] | outcome [4] | outcome [17] | outcome [6] | Potency [7] | outcome [8] | Potency [9] | outcome [10] | outcome [12] | Potency [13] | outcome [14] | Potency [15] | Potency [16]
active: Potency [2] 68.7 µM | Potency [5] 30.7 µM

O=C(O)CNC(=O)c1ccccc1I
inactive: Potency [2] | Potency [3] | outcome [4] | outcome [17] | outcome [6] | Potency [7] | outcome [8] | Potency [9] | outcome [10] | outcome [11] | outcome [12] | Potency [13] | outcome [14] | Potency [15] | Potency [16] | Potency [18]

CCN(CC)c1cccc(O)c1
inactive: Potency [2] | Potency [3] | outcome [4] | outcome [17] | outcome [6] | outcome [8] | outcome [19] | Potency [9] | outcome [10] | outcome [11] | outcome [12] | Potency [13] | outcome [14] | Potency [15] | Potency [16] | Potency [18]

CCCCCCCCCCCSCC(=O)O
inactive: Potency [1] | Potency [3] | outcome [4] | outcome [17] | outcome [6] | outcome [8] | outcome [19] | Potency [9] | outcome [10] | outcome [12] | Potency [13] | Potency [15]

CN1CCCN(C(c2ccccc2)c2ccc(Cl)cc2)CC1 (stereo not drawn)
inactive: Potency [1] | Potency [3] | outcome [4] | outcome [17] | outcome [6] | Potency [7] | outcome [8] | outcome [19] | Potency [9] | outcome [10] | outcome [11] | outcome [12] | Potency [13] | outcome [14] | Potency [15] | Potency [16]

COc1ccc(CCN(C)CCCN2CCc3cc(OC)c(OC)cc3CC2=O)cc1OC
inactive: Potency [2] | Potency [3] | outcome [4] | Potency [5] | outcome [6] | Potency [7] | outcome [8] | outcome [19] | Potency [9] | outcome [10] | outcome [11] | outcome [12] | outcome [14] | Potency [15]

CC(C)(C)CCCCCCOC(=O)c1ccccc1C(=O)OCCCCCCC(C)(C)C
inactive: Potency [1] | outcome [4] | outcome [6] | Potency [7] | outcome [8] | outcome [19] | Potency [9] | outcome [10] | outcome [11] | outcome [12] | Potency [13] | outcome [14] | Potency [15] | Potency [16]

CCN(Cc1cccc(S(=O)(=O)O)c1)c1ccc(C(=C2C=CC(=[N+](CC)Cc3cccc(S(=O)(=O)O)c3)C=C2)c2ccc(O)cc2S(=O)(=O)[O-])cc1
active: Potency [3] 33.1 µM
inactive: Potency [1] | outcome [17] | outcome [6] | Potency [7] | outcome [8] | outcome [19] | Potency [9] | outcome [10] | outcome [12] | Potency [13] | outcome [14] | Potency [15] | Potency [16] | Potency [18]

CCCCC[C@H](O)/C=C/[C@H]1[C@H](O)CC(=O)[C@@H]1C/C=C\CCCC(=O)O
inactive: Potency [2] | outcome [4] | Potency [5] | outcome [17] | outcome [6] | Potency [7] | outcome [8] | outcome [19] | outcome [10] | outcome [11] | outcome [12] | Potency [13] | outcome [14] | Potency [15] | Potency [16]

CCC(Cl)CC(Cl)C(Cl)C(Cl)C(Cl)C(C)Cl (stereo not drawn)
inactive: activation [1] 8.79% [at 17.9 µM] | activity, negative = cytotoxicity [3] 13% [at 17.9 µM] | activity change, negative = cytotoxicity [4] -14.9% [at 17.9 µM] | fluorescence, relative to Rose Bengal [17] 0.266% [at 13.4 µM] | fluorescence, % of fluorescein control [6] -0.0606% [at 13.4 µM] | fluorescence, % of fluorescent control [8] -0.173% [at 13.4 µM] | fluorescence, % of fluorescent control [9] 0.102% [at 13.4 µM] | activity change [10] -0.0067% [at 13.4 µM] | fluorescence, % of fluorescent control [11] -0.0269% [at 13.4 µM] | fluorescence, % of Rose Bengal [12] 0.0345% [at 13.4 µM] | fluorescence, % of fluorescein control [14] -0.002% [at 13.4 µM] | fluorescence, % of fluorescent control [15] 0.0691% [at 13.4 µM] | activation [16] -0.909% [at 15 µM] | Potency [18]

CCCCCCCCCCCC(=O)OCC(O)CO (stereo not drawn)
inactive: Potency [2] | Potency [3] | outcome [4] | outcome [6] | Potency [7] | outcome [19] | Potency [9] | outcome [10] | outcome [12] | Potency [13] | outcome [14] | Potency [15]

O=C1OC(=O)c2c(Br)c(Br)c(Br)c(Br)c21
inactive: Potency [2] | Potency [3] | outcome [4] | Potency [5] | outcome [6] | Potency [7] | outcome [8] | Potency [9] | outcome [10] | outcome [12] | Potency [13] | outcome [14] | Potency [15] | Potency [16] | Potency [18]

CCCCCCCC(=O)Oc1c(Br)cc(C#N)cc1Br
inactive: Potency [2] | outcome [17] | outcome [6] | Potency [7] | outcome [8] | outcome [19] | Potency [9] | outcome [10] | outcome [11] | outcome [12] | Potency [13] | outcome [14] | Potency [15] | Potency [16]
active: Potency [5] 12.1 µM

CC(C)(C)C(O)/C=C/c1ccc2c(c1)OCO2 (stereo not drawn)
inactive: Potency [2] | Potency [3] | outcome [4] | outcome [17] | outcome [6] | Potency [7] | outcome [19] | Potency [9] | outcome [10] | outcome [11] | outcome [12] | outcome [14] | Potency [15]

CC1CCC(C(C)CS)CC1S (stereo not drawn)
active: Potency [2] 54.5 µM
inactive: Potency [1] | Potency [5] | outcome [17] | outcome [6] | outcome [8] | outcome [19] | outcome [10] | outcome [11] | outcome [12] | Potency [13] | outcome [14] | Potency [15] | Potency [16]

COc1cc(NC(C)CCCN)c2ncccc2c1 (stereo not drawn)
inactive: Potency [1] | Potency [3] | fluorescence, relative to Rose Bengal [17] -0.0926% [at 18.6 µM] | fluorescence, % of fluorescein control [6] -0.0145% [at 18.6 µM] | fluorescence, % of triamterene [7] 1.22% [at 18.6 µM] | fluorescence, % of fluorescent control [8] -0.0138% [at 18.6 µM] | fluorescence, % of fluorescein [19] -0.0105% [at 18.6 µM] | fluorescence, % of fluorescent control [9] 1.01% [at 18.6 µM] | activity change [10] 0.0005% [at 18.6 µM] | fluorescence, % of fluorescent control [11] -0.109% [at 18.6 µM] | fluorescence, % of Rose Bengal [12] 0.347% [at 18.6 µM] | fluorescence, % of fluorescent control [15] 0.746% [at 18.6 µM]

CCN(CC)CCOc1ccccc1C(=O)CCc1ccccc1
inactive: Potency [2] | outcome [4] | outcome [17] | outcome [6] | Potency [7] | outcome [8] | outcome [19] | Potency [9] | outcome [10] | outcome [11] | outcome [12] | Potency [13] | outcome [14] | Potency [15]

CN1C(CSCC(F)(F)F)Nc2cc(Cl)c(S(N)(=O)=O)cc2S1(=O)=O (stereo not drawn)
inactive: Potency [1] | outcome [4] | Potency [5] | outcome [6] | Potency [7] | outcome [8] | outcome [19] | Potency [9] | outcome [10] | outcome [11] | outcome [12] | outcome [14] | Potency [15] | Potency [16] | Potency [18]
